According to the supplement of paper PMC6555819:

The sequences below were run on LXRa:RXRa (NR concentration 270 nM, RXRa partner concentration 90 nM) (assay: PBM binding z-score (relative to random genomic background probes); higher = stronger binding; sequences stand for … in GC…GCGATTGACAGCGTAGAATGAAGG).
Summary of the method: (§1)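 Binding buffer was PBS pH 7.4 with 2% milk, 0.02% Triton X-100, 1 mM DTT, 0.2 mg/mL BSA and 0.4 mg/ml salmon testes DNA. In it, ligand-free nuclear receptor dimers were incubated 1 h on custom Agilent 4×180K protein-binding microarrays carrying double-stranded probes. Antibodies against each partner (one per run) detected binding, and z-scores were calculated against random background probes after regression normalization of scanned fluorescence.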

Sequence	PBM binding z-score
ATCGAAAGGTCGAAGGTGAGTATACCCACCCGAA	3.8
TCTTGTAGATCAATAGAGGTTACGAAAGTGCGCT	3.47
TCTTGTTGATCAAGCAGGTTAAGAAAGCCTGAGT	0.33
CGTCCTAGGTCAAGGTCAGTGAAAGAGACTCGAA	4.07
GGAACGAGTGCAAAGTTGATAGCATCTGTCGACG	-0.0741
TCTAGTTGGTCTCGGAGGTCACACACGACGGGTA	3
CTAACTAGGTCAGAACAGGACAGTGAAGGATGAT	0.974
TCTTGTAGATCAACAGGAGTTTAAGAAAGATCGA	0.229
CGTCCACGGTCAATGCTAGGTCAGTGAAAGCATT	1.1
CCTTACGGGTCACTGACAGGTTAAAGCATTTGGA	4.59
CCTAGTTGGTCAGGAGGTAACACACCGGATATGA	0.0725
ATAACGAGGGCAATGAGTTGATAGCACGGGTGGC	0.688
GCGACTGGGGCATAGCAGGTTACCATAAGGTTGG	0.135
TTACCAAGCTGAGCTGAGGTCGTTGATCCAACTC	-0.149
CGGCCAAGGTCAGAGAGGTCAGTGAATGCCGAGT	5.04
GGGACTGGGGCAAAGCAGGTTACCATAAGGTTGG	0.705
TCAGACAAGTGAAGGTAACTCAGGTACGCAGTCG	1.36
GCTTGTAGATCACGGTTAAGAAAGACTAAGCTAA	-0.33
GTTAGTTGGTCAGTAAAAGGTCACACACCGGTCG	4.28
TCATATAGGTAAACAGGTGAAAGTTCGTAAGTTA	1.3

Sequence	PBM binding z-score
ACTAGTTGGTCAGGTGAGGTCACACACAATTCGG	3.4
ATCGAAAGGTCGAAGGTGAGAATACCCACCCGAA	3.81
TCTTCTAGATCAAAGGTTAAGAAAGCCGAAGCCT	1.87
CCTTACGGGTCACGATGTTATAGCACGACGAGCG	3.85
GGAATGAGGGCAAAGTTGATAGCATCTGTCGACG	1.26
TCATATAGGTAATACAGGTGACAGTCGGCATCTA	1.27
CCTATTAGTTGACCATAAAGGCAACCGAAGCTCG	0.566
ATCTCTAGGTAAAGTTCCGTGAAAGATCGATAGA	0.229
CATCGGAGGACAACAGGAGGTCAGAGCTGCCAGA	2.43
CGTCAAAGTCCAACTAAGGTAACGTAAAGCACGC	0.0247
TTGCCTAGGTCATTCAGGGGCCAGTATAGAAAGC	3.97
ATCTCTAGGTAAAGATAGTTCAGCGAATGCAAAT	4.41
ATCTCTAGGTAAGACTCAGTTCAGTGAAGAACGC	0.477
AAACCAAGGTGATCGTGAGGTCGTTGATACTAAC	1.29
GTACCAAGGTGAATAGATCGTTGATGAGTAGGCG	0.133
CCTCGGAGGACAACAGGAGCTCAGAGCTGCCAGA	-0.474
CAAGCTAGGTCACAGAGGTCAAAGTCCGTGCGTA	6.83
ACTTTTAGTTGACTTAGGGCAACCGATACGACGC	0.796
TCTATTAGTTGAAGGGTAACCGACGAGTCCGTTT	1.12

What follows are sequences tested on LXRa homodimer (NR concentration 270 nM) in the same assay as above.
Summary of the method: as §1

Sequence	PBM binding z-score
ATCGAAAGGTCGAAGGTGAGTATACCCACCCGAA	0.189
TCTTGTAGATCAATAGAGGTTACGAAAGTGCGCT	0.474
TCTTGTTGATCAAGCAGGTTAAGAAAGCCTGAGT	-0.00348
CGTCCTAGGTCAAGGTCAGTGAAAGAGACTCGAA	0.811
GGAACGAGTGCAAAGTTGATAGCATCTGTCGACG	-0.379
TCTAGTTGGTCTCGGAGGTCACACACGACGGGTA	2.28
CTAACTAGGTCAGAACAGGACAGTGAAGGATGAT	0.159
TCTTGTAGATCAACAGGAGTTTAAGAAAGATCGA	-0.339
CGTCCACGGTCAATGCTAGGTCAGTGAAAGCATT	0.946
CCTTACGGGTCACTGACAGGTTAAAGCATTTGGA	0.409
CCTAGTTGGTCAGGAGGTAACACACCGGATATGA	0.325
ATAACGAGGGCAATGAGTTGATAGCACGGGTGGC	-0.402
GCGACTGGGGCATAGCAGGTTACCATAAGGTTGG	-0.575
TTACCAAGCTGAGCTGAGGTCGTTGATCCAACTC	-0.687
CGGCCAAGGTCAGAGAGGTCAGTGAATGCCGAGT	2.26
GGGACTGGGGCAAAGCAGGTTACCATAAGGTTGG	0.405
TCAGACAAGTGAAGGTAACTCAGGTACGCAGTCG	-0.177
GCTTGTAGATCACGGTTAAGAAAGACTAAGCTAA	-0.625
GTTAGTTGGTCAGTAAAAGGTCACACACCGGTCG	5.17
TCATATAGGTAAACAGGTGAAAGTTCGTAAGTTA	1.04

Sequence	PBM binding z-score
ACTAGTTGGTCAGGTGAGGTCACACACAATTCGG	2.65
ATCGAAAGGTCGAAGGTGAGAATACCCACCCGAA	0.0457
TCTTCTAGATCAAAGGTTAAGAAAGCCGAAGCCT	-0.049
CCTTACGGGTCACGATGTTATAGCACGACGAGCG	0.154
GGAATGAGGGCAAAGTTGATAGCATCTGTCGACG	-0.314
TCATATAGGTAATACAGGTGACAGTCGGCATCTA	0.299
CCTATTAGTTGACCATAAAGGCAACCGAAGCTCG	0.992
ATCTCTAGGTAAAGTTCCGTGAAAGATCGATAGA	0.166
CATCGGAGGACAACAGGAGGTCAGAGCTGCCAGA	2.12
CGTCAAAGTCCAACTAAGGTAACGTAAAGCACGC	0.14
TTGCCTAGGTCATTCAGGGGCCAGTATAGAAAGC	0.809
ATCTCTAGGTAAAGATAGTTCAGCGAATGCAAAT	0.481
ATCTCTAGGTAAGACTCAGTTCAGTGAAGAACGC	0.614
AAACCAAGGTGATCGTGAGGTCGTTGATACTAAC	0.284
GTACCAAGGTGAATAGATCGTTGATGAGTAGGCG	-0.179
CCTCGGAGGACAACAGGAGCTCAGAGCTGCCAGA	-0.523
CAAGCTAGGTCACAGAGGTCAAAGTCCGTGCGTA	7.42
ACTTTTAGTTGACTTAGGGCAACCGATACGACGC	0.546
TCTATTAGTTGAAGGGTAACCGACGAGTCCGTTT	0.425
